PubChem BioAssay (NCI)
This is part of a sample that, as a whole, favours compounds with a hit. Of some 79,000 tested, about 15% had one in any assay. Values without a mark were called inactive. Active and inactive are the calls of the source. Cut-off read from the data, not from the text of the source: active = growth inhibition above about 70%; inactive = the rest.

Experiment: NCI Yeast Anticancer Drug Screen. Data for the sgs1 mgt1 strain (AID 161);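 note: 0% = growth of cultures given vehicle only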
Settings: S. cerevisiae sgs1 mgt1 strain, at 50.0 µM, stronger effect = higher value
Method in brief: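 Growth of a repair-deficient yeast mutant was monitored after compound treatment and expressed as inhibition relative to vehicle-treated cultures.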

With `NC(=O)/C(N=Nc1ccccc1)=N\Nc1ccccc1` as the molecule, how does the growth inhibition read?
Its growth inhibition is 94.8% (active).

With `Nc1ncnc2c1nnn2CCCCCC(=O)O` as the molecule, how does the growth inhibition read?
The growth inhibition was 21.8%.

For `Nc1ccc(S(=O)(=O)c2ccc(Nc3ccnc4cc(Cl)ccc34)cc2)cc1`, which growth inhibition is on record?
Its growth inhibition is 5.05%.

With `O=C1NC(=O)C(c2cccc(F)c2)N1` (centres undefined) as the molecule, how does the growth inhibition read?
Its growth inhibition is 9.7%.

For `O=C(NNC(=O)c1cccc(Br)c1)c1ccccc1`, which growth inhibition is on record?
The growth inhibition was -0.1%.

Which growth inhibition does the source give for `CC(=O)OCC1OCOC2C(COC(C)=O)OCOC12` (centres undefined) here?
Its growth inhibition is -8.15%.

For `C[Si](C)(C)N1N=NC2C(=O)N(c3ccccc3)C(=O)C21` (centres undefined), which growth inhibition is on record?
Its growth inhibition is -13.4%.

With `C=CCCCCCCCCC(=O)NCc1cccnc1` as the molecule, how does the growth inhibition read?
Its growth inhibition is 29.6%.

For `CC(=O)c1ccc(CCCCc2ccc([N+](=O)[O-])cc2)cc1`, which growth inhibition is on record?
Its growth inhibition is 16.5%.

For `CCOC(=O)/C(=N/Nc1ccc(C)cc1)N1C(=S)C=C(C)NN(C)C1=S`, which growth inhibition is on record?
The growth inhibition was -31.1%.

With `NC1=NN(c2ccccc2)C(=O)C1/C(=N\NC(=O)c1cc2ccccc2cc1O)C(=O)Nc1ccc(Cl)c(Cl)c1` (centres undefined) as the molecule, how does the growth inhibition read?
The growth inhibition was -17.2%.

With `Cc1c(C(=O)Nc2ccc(Cl)c(C(F)(F)F)c2)oc2cc(O)ccc2/c1=N\NC(N)=S` as the molecule, how does the growth inhibition read?
Its growth inhibition is -23.6%.

For `CCCCC(=O)N/N=C\c1cc(Cl)ccc1[N+](=O)[O-]`, which growth inhibition is on record?
The growth inhibition was -6.65%.

With `COc1cccc2c1[C@@]1(C)C3C(=O)OC(C)(c4ccccc43)[C@@]1(C)C2=O` (some centres undefined) as the molecule, how does the growth inhibition read?
Its growth inhibition is -7.45%.

Which growth inhibition does the source give for `CCOC(=O)c1c(C)nc(C)c(C(=O)OCC)c1-c1ccnc2ccccc12` here?
The growth inhibition was 17.4%.

For `CN/N=C(/Cc1occc(=O)c1O)C(=O)Nc1ccc(C)c(C)c1`, which growth inhibition is on record?
The growth inhibition was -16.7%.

For `CN(C)Cc1cc(C(C)(C)C)cc(CN(C)C)c1O`, which growth inhibition is on record?
The growth inhibition was -13%.

With `CC(N)C(O)C(C)C(=O)O` (centres undefined) as the molecule, how does the growth inhibition read?
The growth inhibition was 41.8%.

With `CC(=O)Oc1ccc2c(c1)CCC1C2CCC2(C)CC(OC(C)=O)CC12` (centres undefined) as the molecule, how does the growth inhibition read?
Its growth inhibition is -19.2%.

With `COC(=O)NC(Nc1ccc(C)cc1)(C(F)(F)F)C(F)(F)F` as the molecule, how does the growth inhibition read?
The growth inhibition was -39.6%.

With `O=C(Nc1ccccc1Cl)OCCOc1ccccc1` as the molecule, how does the growth inhibition read?
The growth inhibition was 11.3%.

Experiment: NCI Yeast Anticancer Drug Screen. Data for the cln2 rad14 strain (AID 165);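 note: 0% = growth equal to vehicle treated cultures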
Settings: S. cerevisiae cln2 rad14 strain, at 50.0 µM, stronger effect = higher value
Method in brief: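 Readout is yeast growth inhibition versus vehicle-treated controls, using a strain with cln2 and rad14 alterations exposed to compound.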

For `O=[N+]([O-])c1ccc(OCc2ccccc2)c(Cl)c1`, which growth inhibition is on record?
Its growth inhibition is -13.8%.

With `CCC(O)(Cc1ccc(OC)cc1)c1ccc(OC)cc1` (centres undefined) as the molecule, how does the growth inhibition read?
Its growth inhibition is 1.4%.

For `COc1ccc(N=C(N)N=C(N)N)cc1`, which growth inhibition is on record?
The growth inhibition was 8.2%.

Which growth inhibition does the source give for `O=C1NC(=O)C(CCI)N1` (centres undefined) here?
Its growth inhibition is 16.9%.

Which growth inhibition does the source give for `C[C@H]1C[C@H]2[C@@H]3CC[C@@]4(OCC4=O)[C@@]3(C)C[C@H](O)[C@]2(F)[C@@]2(C)C=CC(=O)C=C12` here?
Its growth inhibition is -34.9%.

For `O=C(Nc1ccc(Cl)cc1)c1ccc(Cl)cc1Cl`, which growth inhibition is on record?
The growth inhibition was -39.1%.

With `O=C(NO)c1ccc(Cl)cc1Cl` as the molecule, how does the growth inhibition read?
The growth inhibition was -11.9%.

Which growth inhibition does the source give for `C(=C1\COC(c2ccccc2)=N1)/c1ccc2c(c1)OCO2` here?
The growth inhibition was -19.6%.

With `CC(C)CCCC(C)C1CCC2C3CC=C4CC(OCCC(C)C)CCC4(C)C3CCC12C` (centres undefined) as the molecule, how does the growth inhibition read?
The growth inhibition was 84.3% (active).

Which growth inhibition does the source give for `O=S(=O)(O)SCC1=NCCCCN1` here?
The growth inhibition was -9.4%.

Which growth inhibition does the source give for `Clc1ccc(OCc2nnc3n2N=C(c2ccc(Br)cc2)CS3)cc1` here?
Its growth inhibition is 7.05%.

With `NC(=S)Cc1ccccn1` as the molecule, how does the growth inhibition read?
Its growth inhibition is -19.1%.

Which growth inhibition does the source give for `O=C1CC2CCCCC2CC1c1ccccc1` (centres undefined) here?
Its growth inhibition is -22.6%.

With `O=C(OC1CCCCC1)C(=O)OC1CCCCC1` as the molecule, how does the growth inhibition read?
The growth inhibition was -37.2%.

With `BrC1CC1(c1ccccc1)c1ccccc1` (centres undefined) as the molecule, how does the growth inhibition read?
Its growth inhibition is -6.4%.

With `Cc1ccc(N)c(C#N)c1` as the molecule, how does the growth inhibition read?
The growth inhibition was 1%.

For `C[C@H](C(=O)C12CC3CC(CC(C3)C1)C2)[C@H](O)c1ccccc1`, which growth inhibition is on record?
Its growth inhibition is 17%.

Which growth inhibition does the source give for `CCCCS(=O)(=O)CCC(N)C(=O)O` (centres undefined) here?
The growth inhibition was -36.2%.

With `CC1CC[N+](C)([B-](F)(F)F)CC1` (centres undefined) as the molecule, how does the growth inhibition read?
Its growth inhibition is -31.1%.

With `NC(=O)/C(N=Nc1ccccc1)=N\Nc1ccccc1` as the molecule, how does the growth inhibition read?
The growth inhibition was 73.2% (active).

For `Nc1ncnc2c1nnn2CCCCCC(=O)O`, which growth inhibition is on record?
Its growth inhibition is -7.95%.

With `Nc1ccc(S(=O)(=O)c2ccc(Nc3ccnc4cc(Cl)ccc34)cc2)cc1` as the molecule, how does the growth inhibition read?
The growth inhibition was 7.55%.

For `O=C1NC(=O)C(c2cccc(F)c2)N1` (centres undefined), which growth inhibition is on record?
Its growth inhibition is -9%.

With `O=C(NNC(=O)c1cccc(Br)c1)c1ccccc1` as the molecule, how does the growth inhibition read?
The growth inhibition was 5.65%.

With `CC(=O)OCC1OCOC2C(COC(C)=O)OCOC12` (centres undefined) as the molecule, how does the growth inhibition read?
Its growth inhibition is -24.4%.

Which growth inhibition does the source give for `C[Si](C)(C)N1N=NC2C(=O)N(c3ccccc3)C(=O)C21` (centres undefined) here?
Its growth inhibition is 0.1%.

With `C=CCCCCCCCCC(=O)NCc1cccnc1` as the molecule, how does the growth inhibition read?
The growth inhibition was 20.1%.

For `CC(=O)c1ccc(CCCCc2ccc([N+](=O)[O-])cc2)cc1`, which growth inhibition is on record?
Its growth inhibition is -59.5%.
